This note sets out measurements from PubChem BioAssay (Tox21).

Where “and” joins values, the source holds several entries; their conditions need not be identical. Equal entries are not always repeated. Records with an inconclusive call do not appear. A call without a number means that no potency is given here. Calls of active or inactive are those of the source. The call rests on the fitted dose curve.
Potency means the concentration at half of the fitted maximal effect.

The assay in a line: qHTS assay to identify small molecule antagonists of the sonic hedgehog signaling (Shh) pathway (AID 1259369). Further: nearly all actives have a fitted effect of over 45% in size. The note with it: NIH/3T3 Gli1-Luc reporter, Shh antagonist, luminescence 24 h; series mostly up to 92.4 µM. From the text: U.S. Tox21 Program National Center for Advancing Translational Sciences [NCATS] NIH Chemical Genomics Center [NCGC] U.S. Environmental Protection Agency [EPA] National Institutes of Environmental Health Sciences [NIEHS] National Toxicology Program [NTP] U.S. Food and Drug Administration [FDA] Tox21 Assay Overview: The sonic hedgehog (Shh) pathway is essential for normal embryonic development. Dysregulation of the Shh pathway can cause severe developmental defects in organs. Therefore chemicals that interfere with the pathway are potential developmental toxicants. A cell line designated 3T3Gli1-Luc (DMB/OARSA/CFSAN/FDA, Laurel, MD), a NIH/3T3 derived clone containing stably integrated Gli1-Luc reporter is used to detect chemical interference of the Shh pathway, by changes in the expression of the firefly Luc gene under the control of the Gli1 transcriptional response element. This cell line was used to screen Tox21 libraries for identifying and prioritizing the potential developmental toxicants that interfere Shh pathway. Conditioned medium-stimulated mode was used to screen for chemicals inhibiting Shh signaling.
Tox21 Assay Protocol Summary: 3T3 Gli1-Luc cells were dispensed at 2,000 per well in 5uL of culture medium into white solid bottom 1536-well plates (Greiner Bio-One, Monroe, NC) using a Multidrop Combi (Thermo Scientific, Waltham, MA) dispenser. The assay plates were incubated at 37 C and 5% CO2 for 4hr, and then 23nL of compounds dissolved in DMSO and positive control were transferred using a Pintool station (Wako, San Diego, CA). The compound transfer was followed by the addition of 1ul conditioned medium or assay buffer using two separate tips of Flying Reagent Dispenser (FRD, Aurora Discovery, San Diego, CA). The assay plates were incubated at 37C and 5% CO2 for 24hr. For luciferase read, 4uL of Amplite Luciferase reporter gene assay reagent (AAT Bioquest, Inc. Sunnyvale, CA) was added to each well of the assay plates using FRD and incubated at room temperature for 30min. The luminescence signal was measured using a ViewLux plate reader (Perkin Elmer, Shelton, CT).
Take `CO[Si](CCCNc1ccccc1)(OC)OC`: the Potency entry is “inactive”.
Turning to `CCOC(=O)/C=C(C)/C=C/C=C(C)/C=C/c1c(C)cc(OC)c(C)c1C`, the Potency entry was “inactive”.
Turning to `Cc1c(C)c2c(c(C)c1OC(=O)CCC(=O)O)CC[C@@](C)(CCC[C@H](C)CCC[C@H](C)CCCC(C)C)O2`, the Potency entry was “inactive”.
Regarding `CCCCCCCCOc1ccccc1C(=O)Nc1ccc(C(=O)OCC[N+](C)(CC)CC)cc1`, the Potency entry was “inactive”.
Regarding `Cc1ccc(O)c2ncccc12`, the Potency was 0.531 µM (active).
The same measure for `C=CC(=O)OCC(CO)(COC(=O)C=C)COC(=O)C=C`: 1.54 µM (active) and 3.86 µM (active).
As for `CC(C)(C)C(=O)OCOC(=O)[C@@H]1N2C(=O)[C@@H](NC(=O)[C@H](N)c3ccccc3)[C@H]2SC1(C)C`, the Potency entry is “inactive”.
With `O=[N+]([O-])c1cc(Cl)c(Cl)c(Cl)c1Cl`, the Potency result was “inactive”.
For the compound `Nc1c2ccccc2nc2ccccc12`, the Potency entry is “inactive”.
Regarding `O=c1[nH]sc2ccccc12`, the Potency was 0.969 µM (active).
For the compound `Cc1[nH]nc2c1N=C(c1ccccc1Cl)c1cc([N+](=O)[O-])ccc1N2`, the Potency was 1.72 µM (active).
Turning to `CC[C@@]1(O)C(=O)OCc2c1cc1n(c2=O)Cc2c-1nc1ccccc1c2/C=N/OC(C)(C)C`, the Potency was 0.0668 µM (active).
Take `CC(C)(C)C(=O)OCOC(=O)C1N2C(=O)CC2S(=O)(=O)C1(C)C` (stereo not given): the Potency entry was “inactive”.
`O=C(NO)C1(NS(=O)(=O)c2ccc(Oc3ccc(F)cc3)cc2)CCOCC1`: the Potency entry was “inactive”.
`COc1cc(/C=C/C(=O)O[C@H]2CC[C@]34C[C@]35CC[C@]3(C)[C@@H]([C@H](C)CCC=C(C)C)CC[C@@]3(C)[C@@H]5CC[C@H]4C2(C)C)ccc1O`: the Potency entry is “inactive”.
`Cc1c(C)c2c(c(C)c1O)CCC(C)(COc1ccc(CC3SC(=O)NC3=O)cc1)O2` (stereo not given): the Potency was 54.5 µM (active).
For the compound `NC(=O)N1C(=O)C(C(=O)c2cc(Cl)cs2)c2cc(F)c(Cl)cc21` (stereo not given), the Potency is 6.86 µM (active).
With `COc1ccc(CN2CCN(C(c3ccc(F)cc3)c3ccc(F)cc3)CC2)c(OC)c1OC`, the Potency is 29.8 µM (active).
The entry for `Cc1cccc(N(C)C(=S)Oc2ccc3c(c2)C2CCC3C2)c1` (stereo not given) is “inactive”; for `Cn1cc(C(=O)[C@@H]2CCc3nc[nH]c3C2)c2ccccc21` it is 15 µM (active); for `CCCCC(CC)CN=C(N)NC(N)=NCCCCCCN=C(N)NC(N)=NCC(CC)CCCC` (stereo not given) it is 3.76 µM (active).
The same measure for `Cc1onc(-c2c(Cl)cccc2Cl)c1C(=O)N[C@@H]1C(=O)N2[C@@H]1SC(C)(C)[C@@H]2C(=O)O`: “inactive”; for `CC1=C(C(=O)OC(C)C)C(c2cccc([N+](=O)[O-])c2)C(C(=O)OC2CN(C(c3ccccc3)c3ccccc3)C2)=C(N)N1` (stereo not given): 29.8 µM (active); for `Nc1c(Cl)cc(Cl)cc1Cl`: “inactive”.
The entry for `Cc1cc(N)c(S(=O)(=O)O)cc1Cl` is “inactive”; for `CCCCCCCCCCCCCCCS(=O)(=O)Oc1ccccc1` it is “inactive”; for `Cc1[nH]cnc1C[C@H]1CCc2c(C)c3ccccc3n2C1=O` it is 18.9 µM (active).
As to `Oc1ccc(C2(c3ccc(O)cc3)CC3CC2C2CCCC32)cc1` (stereo not given), the Potency was 20.8 µM (active).
On to `Clc1ccc2nsnc2c1NC1=NCCN1`, for which the Potency entry was “inactive”.
With `CCCC(c1cc(C(C)(C)C)c(O)cc1C)c1cc(C(C)(C)C)c(O)cc1C`, the Potency was 13.9 µM (active).
Consider `COc1cc(-c2ccc(N=C=O)c(OC)c2)ccc1N=C=O`, for which the Potency entry was “inactive”.
With `Oc1cc2ccccc2c2ccccc12`, the Potency was 4.86 µM (active).
In the case of `CC(C)(C)NC(=O)[C@@H]1C[C@@H]2CCCC[C@@H]2CN1C[C@@H](O)[C@H](Cc1ccccc1)NC(=O)[C@H](CC(N)=O)NC(=O)c1ccc2ccccc2n1`, the Potency is 24.7 µM (active).
With `CCOc1nc2cccc(C(=O)OC(C)OC(=O)OC3CCCCC3)c2n1Cc1ccc(-c2ccccc2-c2nn[nH]n2)cc1` (stereo not given), the Potency was 21.7 µM (active).
As to `Cc1cc(O)c(Cl)c(C)c1Cl`, the Potency entry was “inactive”.
`c1ccc(CSCc2ccccc2)cc1`: the Potency result is “inactive”.
Consider `O=[N+]([O-])c1ccccc1Nc1ccccc1`, for which the Potency entry was “inactive”.
In the case of `Fc1ccc(C(c2ccc(F)cc2)N2CCN(C/C=C/c3ccccc3)CC2)cc1`, the Potency entry was “inactive”.
Consider `CC(=O)SC[C@@H](Cc1ccccc1)C(=O)NCC(=O)OCc1ccccc1`, for which the Potency entry was “inactive”.
With `O=C(c1ccc(F)cc1)C1CCN(CCn2c(=O)[nH]c3ccccc3c2=O)CC1`, the Potency result is “inactive”.
